According to the supplement of paper PMC10849652:
The full data set covers some 8,800 targets. This sample favours those with a hit. About 0.5% of all pairs of compound and target were hits. Values without a mark were called inactive.

Tests used:
Experiment in all cases: log2 fold change, soluble protein after heating vs DMSO (PISA); higher = thermal stabilisation; K562 lysate, 10 uM; active = over 0.2 and 3.5 SD of the protein, either way, in both replicates (recomputed)
ibrutinib = compound: C=CC(=O)N1CCC[C@@H](n2nc(-c3ccc(Oc4ccccc4)cc3)c3c(N)ncnc32)C1 [ibrutinib]
Method in brief: (§1)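 Pellets of K562 cells were dounce-homogenised in PBS pH 7.4 with 1 mM MgCl2, and the crude extract was held at 1 mg/mL protein for a 30 min treatment with 10 μM compound. Aliquots were heated for 3 min over 48°C-58°C and pooled before NP-40 was added to 0.5% at 4°C. The supernatant from 21,000xg for 90 min was quantified by TMTpro 16plex LC-MS/MS with channel sums equalised. Values are reported from duplicates as log-two fold change in thermal stability relative to solvent controls.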

[1] = compound: CC(=O)c1cnc2ccc(-c3cc(Cl)c(O)c(Cl)c3)nc2c1N[C@H]1CC[C@H](CN(C)C)CC1
Method in brief: as §1

ralimetinib = compound: CC(C)(C)Cn1c(N)nc2ccc(-c3[nH]c(C(C)(C)C)nc3-c3ccc(F)cc3)nc21 [ralimetinib]
Method in brief: as §1

[2] = compound: CC(C)(O)CC(=O)NCCn1ccc2ncnc(Nc3ccc(Oc4cccc(C(F)(F)F)c4)c(Cl)c3)c21
Method in brief: as §1

[3] = compound: CC(C)C1=C2N=C(C=C(N2N=C1)NCC3=CC=CC=C3)NCCCCCCN
Method in brief: as §1

[4] = compound: CC1=C(C(CC(=O)N1)C2=CC=C(C=C2)C(F)(F)F)C(=O)NC3=C(C=C4C(=C3)C=NN4)F
Method in brief: as §1

[5] = compound: CC1=C(C2=C(C=C1)C(=O)C3=CC=CC=C3N2CCCN)C
Method in brief: as §1

[6] = compound: CC1=C(C=C(C=C1)NC(=O)C2=CC(=CC=C2)C(C)(C)C#N)NC3=CC4=C(C=C3)N=CN(C4=O)C
Method in brief: as §1

[7] = compound: CC1=C(C=C(C=C1)NC(=O)C2=CC(=CC=C2)N(C)C)NC(=O)C3=CC=C(C=C3)O
Method in brief: as §1

[8] = compound: CC1=CC=C(C=C1)SC2=C3C=C(SC3=CN=C2)C(=O)N
Method in brief: as §1

vemurafenib = compound: CCCS(=O)(=O)Nc1ccc(F)c(C(=O)c2c[nH]c3ncc(-c4ccc(Cl)cc4)cc23)c1F [vemurafenib]
Method in brief: as §1

[9] = compound: CCCS(=O)(=O)Nc1ccc(F)c(C(=O)c2c[nH]c3ncc(Cl)cc23)c1F
Method in brief: as §1

barasertib = compound: CCN(CCCOc1ccc2c(Nc3cc(CC(=O)Nc4cccc(F)c4)[nH]n3)ncnc2c1)CCOP(=O)(O)O [barasertib]
Method in brief: as §1

[10] = compound: CC[C@@H]1C(=O)N(C)c2cnc(Nc3ccc(C(=O)NC4CCN(C)CC4)cc3OC)nc2N1C1CCCC1
Method in brief: as §1

volasertib = compound: CC[C@@H]1C(=O)N(C)c2cnc(Nc3ccc(C(=O)N[C@H]4CC[C@H](N5CCN(CC6CC6)CC5)CC4)cc3OC)nc2N1C(C)C [volasertib]
Method in brief: as §1

[11] = compound: CCn1c(C(=O)N(C2CC2)C2CC2)cc2c3c(ncn3C)c(Nc3cc(C)n(C)n3)nc21
Method in brief: as §1

[12] = compound: CCn1cc(-c2ccnc3[nH]c(-c4cccc(CN(C)C)c4)cc23)c(-c2ccc(NC(=O)N(C)C)cc2)n1
Method in brief: as §1

[13] = compound: CN1CCC(CNc2ccc3ncc(-c4cccc(OC(F)(F)F)c4)n3n2)CC1
Method in brief: as §1

saracatinib = compound: CN1CCN(CCOc2cc(OC3CCOCC3)c3c(Nc4c(Cl)ccc5c4OCO5)ncnc3c2)CC1 [saracatinib]
Method in brief: as §1

sotrastaurin = compound: CN1CCN(c2nc(C3=C(c4c[nH]c5ccccc45)C(=O)NC3=O)c3ccccc3n2)CC1 [sotrastaurin]
Method in brief: as §1

UniProt O60645, sequence (O60645 whole entry, looked up): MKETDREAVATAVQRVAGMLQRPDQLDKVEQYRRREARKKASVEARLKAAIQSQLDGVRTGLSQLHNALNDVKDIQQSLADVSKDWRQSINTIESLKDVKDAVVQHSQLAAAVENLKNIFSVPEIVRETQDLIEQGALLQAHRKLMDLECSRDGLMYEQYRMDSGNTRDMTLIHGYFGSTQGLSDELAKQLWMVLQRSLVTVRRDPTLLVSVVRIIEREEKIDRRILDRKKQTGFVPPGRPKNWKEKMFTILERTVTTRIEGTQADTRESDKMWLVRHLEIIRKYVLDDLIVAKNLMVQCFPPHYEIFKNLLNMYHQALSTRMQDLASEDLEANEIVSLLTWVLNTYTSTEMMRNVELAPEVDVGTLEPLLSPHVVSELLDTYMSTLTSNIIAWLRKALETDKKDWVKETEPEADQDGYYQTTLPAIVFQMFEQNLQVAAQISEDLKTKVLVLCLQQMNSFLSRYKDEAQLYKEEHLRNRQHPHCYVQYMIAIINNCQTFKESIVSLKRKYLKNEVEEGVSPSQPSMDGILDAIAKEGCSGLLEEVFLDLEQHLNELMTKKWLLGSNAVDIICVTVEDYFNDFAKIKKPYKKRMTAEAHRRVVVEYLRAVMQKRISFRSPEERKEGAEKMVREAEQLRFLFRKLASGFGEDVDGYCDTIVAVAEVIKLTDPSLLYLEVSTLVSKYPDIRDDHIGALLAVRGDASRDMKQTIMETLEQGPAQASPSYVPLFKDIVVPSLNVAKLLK
UniProt P11474, sequence (P11474 whole entry, looked up): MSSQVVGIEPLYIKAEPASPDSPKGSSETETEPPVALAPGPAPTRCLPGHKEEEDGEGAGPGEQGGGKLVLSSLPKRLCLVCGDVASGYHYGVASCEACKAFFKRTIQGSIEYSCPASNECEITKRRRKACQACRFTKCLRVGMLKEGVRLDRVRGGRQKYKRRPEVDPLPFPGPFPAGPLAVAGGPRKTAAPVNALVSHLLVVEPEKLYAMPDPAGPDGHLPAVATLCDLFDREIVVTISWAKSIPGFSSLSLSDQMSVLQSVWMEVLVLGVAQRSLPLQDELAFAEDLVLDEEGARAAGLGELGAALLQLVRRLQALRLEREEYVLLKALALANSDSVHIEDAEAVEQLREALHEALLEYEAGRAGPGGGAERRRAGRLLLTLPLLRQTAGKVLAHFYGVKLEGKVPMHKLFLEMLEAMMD
UniProt Q9Y285, sequence (Q9Y285 whole entry, looked up): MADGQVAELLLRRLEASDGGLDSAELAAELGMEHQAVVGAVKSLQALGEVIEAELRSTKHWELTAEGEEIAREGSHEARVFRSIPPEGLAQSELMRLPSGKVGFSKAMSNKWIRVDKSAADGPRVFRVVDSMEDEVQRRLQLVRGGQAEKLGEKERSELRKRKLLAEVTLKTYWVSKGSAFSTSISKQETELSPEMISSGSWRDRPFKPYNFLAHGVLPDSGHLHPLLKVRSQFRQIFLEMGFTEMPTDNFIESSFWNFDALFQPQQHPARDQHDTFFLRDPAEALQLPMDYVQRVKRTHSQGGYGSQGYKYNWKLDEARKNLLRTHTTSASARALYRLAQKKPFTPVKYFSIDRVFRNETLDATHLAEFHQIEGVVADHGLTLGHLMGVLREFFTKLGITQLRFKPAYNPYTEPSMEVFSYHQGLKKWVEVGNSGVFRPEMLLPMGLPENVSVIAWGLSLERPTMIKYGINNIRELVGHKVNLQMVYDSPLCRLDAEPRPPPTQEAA
UniProt Q8NFI3, sequence (Q8NFI3 whole entry, looked up): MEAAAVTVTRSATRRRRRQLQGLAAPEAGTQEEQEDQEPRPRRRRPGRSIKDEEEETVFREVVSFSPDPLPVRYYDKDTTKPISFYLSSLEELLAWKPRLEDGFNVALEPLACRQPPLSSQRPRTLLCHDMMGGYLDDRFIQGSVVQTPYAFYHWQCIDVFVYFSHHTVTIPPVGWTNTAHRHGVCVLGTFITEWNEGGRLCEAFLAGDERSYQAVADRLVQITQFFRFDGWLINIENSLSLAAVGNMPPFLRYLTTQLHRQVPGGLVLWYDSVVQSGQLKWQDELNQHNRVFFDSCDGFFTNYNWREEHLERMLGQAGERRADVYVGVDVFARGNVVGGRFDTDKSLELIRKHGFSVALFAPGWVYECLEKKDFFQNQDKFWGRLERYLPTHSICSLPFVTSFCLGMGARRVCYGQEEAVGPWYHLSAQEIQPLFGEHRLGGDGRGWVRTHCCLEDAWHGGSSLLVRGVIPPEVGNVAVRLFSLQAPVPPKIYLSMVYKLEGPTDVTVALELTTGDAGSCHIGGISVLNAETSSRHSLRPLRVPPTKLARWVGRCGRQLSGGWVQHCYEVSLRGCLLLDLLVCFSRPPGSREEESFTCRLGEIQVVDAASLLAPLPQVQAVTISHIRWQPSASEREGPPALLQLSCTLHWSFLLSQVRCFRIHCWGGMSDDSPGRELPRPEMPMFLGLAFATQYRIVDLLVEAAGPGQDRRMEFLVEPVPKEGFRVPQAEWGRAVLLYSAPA
UniProt Q9BXW9, sequence (Q9BXW9 whole entry, looked up): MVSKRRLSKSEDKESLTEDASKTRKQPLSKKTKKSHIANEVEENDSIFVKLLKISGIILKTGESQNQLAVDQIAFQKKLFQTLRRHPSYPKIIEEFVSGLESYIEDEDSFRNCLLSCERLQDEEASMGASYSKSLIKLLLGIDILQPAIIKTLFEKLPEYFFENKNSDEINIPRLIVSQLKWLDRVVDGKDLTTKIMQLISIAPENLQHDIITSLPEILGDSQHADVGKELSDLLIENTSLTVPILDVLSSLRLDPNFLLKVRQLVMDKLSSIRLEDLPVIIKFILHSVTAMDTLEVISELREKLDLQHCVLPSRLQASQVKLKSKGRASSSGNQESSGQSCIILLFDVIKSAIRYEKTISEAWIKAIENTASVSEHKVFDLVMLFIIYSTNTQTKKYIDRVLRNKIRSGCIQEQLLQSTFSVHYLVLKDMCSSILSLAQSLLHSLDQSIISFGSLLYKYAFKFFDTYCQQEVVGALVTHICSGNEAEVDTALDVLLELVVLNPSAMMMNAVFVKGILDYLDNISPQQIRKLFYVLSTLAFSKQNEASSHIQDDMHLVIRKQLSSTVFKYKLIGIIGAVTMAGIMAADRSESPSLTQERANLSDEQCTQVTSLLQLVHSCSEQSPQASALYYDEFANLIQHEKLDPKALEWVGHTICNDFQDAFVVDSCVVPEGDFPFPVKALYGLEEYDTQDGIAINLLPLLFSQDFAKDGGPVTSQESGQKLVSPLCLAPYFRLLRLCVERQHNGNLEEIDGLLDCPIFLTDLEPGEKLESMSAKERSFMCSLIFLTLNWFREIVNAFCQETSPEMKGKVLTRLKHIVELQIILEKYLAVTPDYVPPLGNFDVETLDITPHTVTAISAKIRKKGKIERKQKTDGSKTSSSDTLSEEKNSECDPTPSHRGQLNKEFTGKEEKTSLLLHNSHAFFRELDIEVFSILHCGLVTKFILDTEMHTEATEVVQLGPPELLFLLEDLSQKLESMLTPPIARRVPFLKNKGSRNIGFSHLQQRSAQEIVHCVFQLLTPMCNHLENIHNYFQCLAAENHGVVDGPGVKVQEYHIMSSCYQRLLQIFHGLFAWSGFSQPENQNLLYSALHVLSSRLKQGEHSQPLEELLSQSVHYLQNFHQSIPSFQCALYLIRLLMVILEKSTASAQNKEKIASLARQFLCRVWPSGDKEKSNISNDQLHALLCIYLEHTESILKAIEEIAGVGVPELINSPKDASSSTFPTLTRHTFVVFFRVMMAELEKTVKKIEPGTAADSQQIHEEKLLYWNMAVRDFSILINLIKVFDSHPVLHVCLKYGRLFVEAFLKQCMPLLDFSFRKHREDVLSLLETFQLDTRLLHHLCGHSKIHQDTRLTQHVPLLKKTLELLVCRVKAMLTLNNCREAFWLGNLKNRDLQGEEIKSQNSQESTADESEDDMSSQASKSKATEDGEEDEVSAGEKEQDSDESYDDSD
UniProt O43427, sequence (O43427 whole entry, looked up): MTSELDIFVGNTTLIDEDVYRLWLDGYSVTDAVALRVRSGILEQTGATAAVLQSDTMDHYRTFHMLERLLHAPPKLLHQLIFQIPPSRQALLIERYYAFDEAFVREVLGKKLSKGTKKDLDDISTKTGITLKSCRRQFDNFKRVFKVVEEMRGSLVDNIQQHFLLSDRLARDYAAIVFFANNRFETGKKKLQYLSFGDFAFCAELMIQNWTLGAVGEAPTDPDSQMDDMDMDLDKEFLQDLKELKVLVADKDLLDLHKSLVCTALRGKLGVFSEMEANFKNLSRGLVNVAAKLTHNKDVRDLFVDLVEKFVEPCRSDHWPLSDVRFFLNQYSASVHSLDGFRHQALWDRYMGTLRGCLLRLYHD
UniProt Q96G46, sequence (Q96G46 whole entry, looked up): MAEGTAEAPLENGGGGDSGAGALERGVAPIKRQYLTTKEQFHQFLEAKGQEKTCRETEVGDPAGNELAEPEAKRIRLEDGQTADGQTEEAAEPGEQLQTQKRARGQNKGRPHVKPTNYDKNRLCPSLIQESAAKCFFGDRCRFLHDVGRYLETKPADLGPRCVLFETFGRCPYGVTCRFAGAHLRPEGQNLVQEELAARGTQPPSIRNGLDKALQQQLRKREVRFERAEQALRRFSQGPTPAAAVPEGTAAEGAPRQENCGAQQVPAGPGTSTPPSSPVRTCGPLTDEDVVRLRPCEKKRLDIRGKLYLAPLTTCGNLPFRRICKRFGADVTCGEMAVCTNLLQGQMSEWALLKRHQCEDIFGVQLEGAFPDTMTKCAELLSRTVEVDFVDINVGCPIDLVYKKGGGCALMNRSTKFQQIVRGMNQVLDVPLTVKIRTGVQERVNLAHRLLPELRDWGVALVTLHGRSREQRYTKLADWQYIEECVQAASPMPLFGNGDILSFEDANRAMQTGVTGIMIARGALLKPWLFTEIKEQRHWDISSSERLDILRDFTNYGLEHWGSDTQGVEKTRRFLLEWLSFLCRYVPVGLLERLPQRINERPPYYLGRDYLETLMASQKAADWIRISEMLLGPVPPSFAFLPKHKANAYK
UniProt P54852, sequence (P54852 whole entry, looked up): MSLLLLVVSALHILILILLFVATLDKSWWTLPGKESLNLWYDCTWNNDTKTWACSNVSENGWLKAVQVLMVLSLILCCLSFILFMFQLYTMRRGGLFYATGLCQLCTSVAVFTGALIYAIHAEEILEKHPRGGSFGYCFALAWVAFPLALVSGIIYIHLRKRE

Target	log2 fold change (ibrutinib)	log2 fold change [1]	log2 fold change (ralimetinib)	log2 fold change [2]	log2 fold change [3]	log2 fold change [4]	log2 fold change [5]	log2 fold change [6]	log2 fold change [7]	log2 fold change [8]	log2 fold change (vemurafenib)	log2 fold change [9]	log2 fold change (barasertib)	log2 fold change [10]	log2 fold change (volasertib)	log2 fold change [11]	log2 fold change [12]	log2 fold change [13]	log2 fold change (saracatinib)	log2 fold change (sotrastaurin)
FDX2 (UniProt Q6P4F2)	0.056	-0.025	-0.047	-0.194	-0.039	0.01	-0.018	0.015	0.05	0.006	0.022	-0.011	0.166	0.069	0.038	-0.047	-0.264	-0.003	-0.122	-0.027
EMP3 (UniProt P54852)	0.045	-0.012	0.088	-0.081	0	0.013	-0.003	0.041	-0.036	-0.01	0.022	-0.002	0.005	0.066	0.124	-0.112	-0.967 (active)	0.365 (active)	0.049	-0.029
EXOC2 (UniProt Q96KP1)	0.014	0.003	0.049	-0.027	-0.022	0.01	-0.019	0.016	0.032	0.004	0.018	0.109	0.041	-0.028	-0.043	0.031	0.017	-0.094	0.034	0.049
DST (UniProt Q03001)	0.007	-0.031	-0.034	-0.098	0.021	-0.052	-0.054	0.049	0.063	-0.046	0.23	0.021	0.083	0.021	-0.045	-0.073	-0.174	0.076	0.052	-0.024
EEF1A1P5 (UniProt Q5VTE0)	-0.01	-0.007	0.001	-0.014	0.032	0.008	0.019	-0.006	0.012	-0.011	0.022	0.002	-0.017	0.004	-0.022	-0.031	-0.105	0.073	-0.021	0.025
EPB41, A0A2R8Y6D0	0.04	0.007	0.171	0.094	-0.061	-0.012	0	-0.065	0.078	-0.02	-0.019	-0.004	0.043	-0.108	0.006	-0.24	-0.047	0.594 (active)	-0.082	0.044
EEF1A1, A0A087WVQ9	0.085	0.019	-0.006	0.019	-0.007	0.091	0	-0.023	-0.006	0.004	0.011	0.047	-0.069	0.027	-0.003	-0.026	-0.016	-0.12	0.077	0.013
DUS3L (UniProt Q96G46)	0.012	-0.003	0.023	-0.034	-0.007	0.004	-0.007	0.014	0.001	-0.003	-0.055	0.004	-0.038	-0.025	0.005	-0.043	0.246 (active)	-0.048	0.021	0.033
FTSJ3 (UniProt Q8IY81)	0.05	0.005	0.026	-0.033	0.086	0.016	-0.037	-0.01	0.002	0.04	-0.004	-0.011	0.006	0.011	-0.033	0.024	0	-0.005	0.015	-0.003
FDFT1 (UniProt P37268)	-0.004	-0.014	-0.014	0.018	0.013	-0.034	-0.028	-0.02	0.017	0.012	-0.012	0.111	0.023	0.005	-0.069	0.01	-0.047	-0.022	-0.019	0.437 (active)
ESRRA (UniProt P11474)	-0.408 (active)	0.045	0.043	-0.023	0	-0.007	-0.075	0.067	-0.009	0.089	0.058	0.005	0.041	0.03	-0.075	-0.039	0.569 (active)	-0.283	-0.055	0.053
ENGASE (UniProt Q8NFI3)	0.019	0.019	-0.02	0.012	-0.02	-0.002	0.012	-0.046	0.067	0	0.034	0.05	0.003	0	-0.035	-0.031	0.028	0.052	-0.019	-0.008
EXOC3 (UniProt O60645)	-0.029	-0.012	0.025	0.048	0.025	0	-0.042	0.037	0.067	0.004	0.049	0.021	0.02	-0.081	-0.086	0.045	-0.057	-0.001	0.004	0.03
FANCD2 isoform 1 (UniProt Q9BXW9)	0.01	-0.009	0	-0.066	0.048	-0.02	-0.068	0.071	0.011	-0.008	0.067	0.053	0.04	0.14	-0.045	0.017	-0.135	0.02	0.016	-0.029
FIBP (UniProt O43427)	0.015	0.02	0.032	-0.026	0.028	0.057	0.036	0.01	0.024	0.011	-0.011	0.041	0.105	-0.236 (active)	-0.013	-0.001	-0.028	-0.021	0.039	0.008
FARSA (UniProt Q9Y285)	-0.006	-0.02	0.048	0.025	0.06	-0.014	-0.063	0.055	0	0.006	-0.002	-0.01	-0.012	0.091	-0.035	-0.068	-0.018	0.054	0.03	0.583 (active)
